Compound activity (PubChem)
Shown are actives, neighbours in structure and some others; about 4.6% of the full set was active somewhere.
hcDAF12 agonist: H. contortus DAF-12 nuclear receptor activators, primary screen, cell-based, luminescence, HEK293, lit1-tk-luc reporter | HEK293 hcDAF-12 lit1-tk-luc reporter; 0% DMSO, 100% Δ7-dafachronic acid | activation, % at 6.8 µM | 1.4% of 370,000 active;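 active means activation above the mean of all tested compounds plus 3 SD, cut at about 5.5% in these data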;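 further: 100% = response to 3 µM Δ7-dafachronic acid high control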
DAX1 inh-1: DAX1 (NR0B1) inhibitors on StAR promoter, primary screen, cell-based, luminescence, SF-1 (NR5A1), full-length DAX-1. 1.1% of 370,000 active. HEK293T StAR-luciferase reporter, SF-1/DAX-1 repression relief. inhibition, % at 6.8 µM;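 active means inhibition above the mean over all tested compounds plus 3 SD, cut at about 3.6% in these data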;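 further: 0% = DAX-1 cells with DMSO and 100% = cells lacking DAX-1 with DMSO; higher inhibition means more luminescence from relief of DAX-1 repression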
Wee1 stabilizer: Wee1 degradation inhibitors, primary screen, cell-based, HeLa, Wee1K328M-luciferase, luminescence; Wee1-like protein kinase (Homo sapiens), P30291; HeLa Luc-Wee1K328M stability; 100% = proteasome inhibitor MG132 effect; AID 1321, 2008; reporter increase, % at 5 µM; 1.2% of 220,000 active;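 active means activation above the mean of all tested compounds plus 3 SD, set per screening run, cut at about 8.8% in these data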;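 further: cells exposed to compound for 20 h before luminescence read; 0% = DMSO alone and 100% = MG132 at 30 µM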
Target sequence (P30291 whole entry K328M): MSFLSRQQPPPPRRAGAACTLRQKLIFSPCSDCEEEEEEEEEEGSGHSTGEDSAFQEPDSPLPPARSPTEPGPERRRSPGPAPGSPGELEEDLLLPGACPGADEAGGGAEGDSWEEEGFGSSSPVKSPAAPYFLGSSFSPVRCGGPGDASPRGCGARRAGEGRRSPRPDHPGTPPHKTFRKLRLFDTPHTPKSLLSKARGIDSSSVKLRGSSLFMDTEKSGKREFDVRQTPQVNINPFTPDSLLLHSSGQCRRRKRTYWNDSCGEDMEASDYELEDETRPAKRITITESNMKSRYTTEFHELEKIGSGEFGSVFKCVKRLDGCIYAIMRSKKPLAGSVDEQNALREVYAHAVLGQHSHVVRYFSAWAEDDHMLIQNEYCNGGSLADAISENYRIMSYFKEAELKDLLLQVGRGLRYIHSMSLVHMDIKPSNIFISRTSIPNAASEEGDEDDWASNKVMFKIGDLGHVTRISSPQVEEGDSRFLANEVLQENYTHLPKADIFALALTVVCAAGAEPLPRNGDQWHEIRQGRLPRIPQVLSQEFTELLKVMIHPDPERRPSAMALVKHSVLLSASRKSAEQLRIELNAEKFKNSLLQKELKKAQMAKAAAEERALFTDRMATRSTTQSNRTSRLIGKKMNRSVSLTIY
DAX1 inh-2: DAX1 (NR0B1) inhibitors, primary screen, cell-based, HEK293, Gal4-DAX1, luciferase luminescence; HEK293 Gal4-DAX1 luciferase reporter; inhibition, % at 6.75 µM; 0.99% of 340,000 active;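 active means inhibition above the mean over all tested compounds plus 3 SD, cut at about 4.2% in these data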;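 further: 0% = DAX1-transfected cells with DMSO and 100% = empty-vector control cells with DMSO; inhibition shows as a rise in luminescence from relieved DAX1 repression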
ssDAF-12 act: S. stercoralis DAF-12 nuclear receptor activators, primary screen, cell-based, luminescence, HEK293, GRIP1 co-expression, lit1-tk-luc. activation, % at 6.8 µM. HEK293 ssDAF-12/GRIP1 lit1-tk-luc reporter; % of 3 µM dafachronic acid response. AID 652126, 2013. Nuclear hormone receptor DAF-12 (Strongyloides stercoralis). 1% of 370,000 active;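 active means activation above the mean over all tested compounds plus 3 SD, cut at about 0.9% in these data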;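 further: 0% = DMSO-only wells and 100% = 3 µM delta7-dafachronic acid wells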
hgDAF12 agonist: H. glycines DAF-12 receptor agonists, primary screen, cell-based, luminescence, HEK293, GAL4 fusion, UAS-luciferase; Nuclear hormone receptor DAF-12 (Heterodera glycines), GAL4 fusion; activation, % at 6.8 µM; 1.8% of 370,000 active; HEK293 GAL4-hgDAF12 UAS-luciferase reporter, agonist luminescence; normalized to butyrate control;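 active means activation above a cutoff set at the mean of all screened compounds plus 3 SD, cut at about 10% in these data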;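 further: 0% = DMSO wells and 100% = sodium butyrate wells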
hgDAF12 conf: H. glycines DAF-12 receptor agonists, confirmation, cell-based, luminescence, HEK293, GAL4-LBD fusion. 80% of 3,300 active. AID 743050, 2013. HEK293 GAL4-hgDAF12 luciferase reporter, agonist mode; percent of butyrate response. activation, % at 6.8 µM. shares compounds with hgDAF12 agonist;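 active means mean activation over triplicate wells above the hit cutoff derived from the earlier primary screen, cut at about 11% in these data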;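 further: 0% = DMSO low control and 100% = 2 mM sodium butyrate high control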
LXRb DAF12 ctr: LXR agonists, Gal4 luciferase reporter, confirmation, counter-screen for hgDAF-12 agonist project, cell-based, luminescence, HEK293, H. glycines campaign. shares compounds with hgDAF12 agonist. 24 h. activation, % at 6.8 µM. 3,300 tested, under 10 active. AID 743051, 2013;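 active means mean activation of the triplicate above a set limit carried over from the primary screen, none filed active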
* marks the source's active call; other numbers are inactive results.

What do the screens show for `CCNC(=O)OC[C@H]1O[C@H](C#Cc2ccc(C(C)(C)C)cc2)C=C[C@H]1O`?
hcDAF12 agonist: -1.7; DAX1 inh-1: -0.1; ssDAF-12 act: -1.1; hgDAF12 agonist: -2.2

What do the screens show for `Oc1ccc(NCc2cccc(OCc3ccc(F)cc3)c2)cc1`?
hcDAF12 agonist: -0.3; DAX1 inh-1: -0.2; Wee1 stabilizer: -2.6; DAX1 inh-2: 0.0; ssDAF-12 act: -1.6; hgDAF12 agonist: 3.1

Results for O=C(C1CCN(c2ncnc3c2sc2cccc(F)c23)CC1)N1CCN(C(=O)C2CCCO2)CC1 (centres undefined) ?
hcDAF12 agonist: -0.7; DAX1 inh-1: -1.2; ssDAF-12 act: -0.2; hgDAF12 agonist: 2.3

Results for O=C(NCc1ccccc1)c1cc(C2CCCN(C(=O)c3cccs3)C2)on1 (centres undefined) ?
hcDAF12 agonist: -0.4; DAX1 inh-1: -0.8; ssDAF-12 act: -1.6; hgDAF12 agonist: 4.0

How did COc1ccc(/C=N/NC(=O)c2sccc2C)c2ccccc12 do in these assays?
hcDAF12 agonist: 3.0; DAX1 inh-1: 1.4; DAX1 inh-2: 6.2*; ssDAF-12 act: 0.1; hgDAF12 agonist: 14.6*; hgDAF12 conf: 5.4; LXRb DAF12 ctr: 0.2

Results for O=C(N/N=C/c1cccnc1)c1cccc(Br)c1 ?
hcDAF12 agonist: 3.3; DAX1 inh-1: 0.6; DAX1 inh-2: 2.0; ssDAF-12 act: -1.2; hgDAF12 agonist: 1.4

How did Cc1ccc(Nc2nc(C)cs2)cc1 do in these assays?
hcDAF12 agonist: 4.0; DAX1 inh-1: 2.2; Wee1 stabilizer: -3.3; DAX1 inh-2: 0.6; ssDAF-12 act: -0.1; hgDAF12 agonist: 16.4*; hgDAF12 conf: 14.1*; LXRb DAF12 ctr: 0.9

Results for O=C(NCCc1ccccc1)c1n[nH]c2ccccc12 ?
hcDAF12 agonist: 5.7*; DAX1 inh-1: 2.8; Wee1 stabilizer: 3.4; DAX1 inh-2: 0.6; ssDAF-12 act: 0.0; hgDAF12 agonist: 14.6*; hgDAF12 conf: 13.3*; LXRb DAF12 ctr: 0.7

What do the screens show for `O=c1[nH][nH]c(-c2ccccc2)c1C=Nc1ccc(F)cc1F`?
hcDAF12 agonist: -1.8; DAX1 inh-1: -0.3; Wee1 stabilizer: 0.0; DAX1 inh-2: -1.4; ssDAF-12 act: -1.0; hgDAF12 agonist: -0.3

Results for C/C(=N\Nc1ccc([N+](=O)[O-])cc1)c1ccc(O)cc1 ?
hcDAF12 agonist: 2.2; DAX1 inh-1: 0.6; Wee1 stabilizer: 6.0; ssDAF-12 act: -0.8; hgDAF12 agonist: 16.3*; hgDAF12 conf: 8.7; LXRb DAF12 ctr: 0.2

What do the screens show for `Cc1ccc(Cl)c(OCC(=O)Nc2ccc3c(c2)OCCO3)c1`?
hcDAF12 agonist: 1.0; DAX1 inh-1: 1.8; Wee1 stabilizer: 7.5; DAX1 inh-2: 4.0; ssDAF-12 act: -0.9; hgDAF12 agonist: 13.8*; hgDAF12 conf: 15.3*; LXRb DAF12 ctr: 0.7

What do the screens show for `CCCCOCCCNC(=O)C[C@H]1C[C@@]2(C(=O)OC)C(=C[C@H](C3CCCC3)O[C@@H]2C)N(Cc2cccc3ccccc23)C1=O`?
hcDAF12 agonist: -0.8; DAX1 inh-1: -0.3; ssDAF-12 act: -0.9; hgDAF12 agonist: -0.4

How did COc1cc(Cl)ccc1OCc1cc(C(=O)N(C)C2CCOC2)no1 (centres undefined) do in these assays?
hcDAF12 agonist: 2.6; DAX1 inh-1: 0.7; DAX1 inh-2: 1.0; ssDAF-12 act: -0.8; hgDAF12 agonist: 6.0

Results for C/C(=N/NC(=O)c1ccco1)c1ccc(NC(=O)c2ccc(F)cc2)cc1 ?
hcDAF12 agonist: 2.5; DAX1 inh-1: 3.1; Wee1 stabilizer: -1.4; DAX1 inh-2: 2.3; ssDAF-12 act: -0.7; hgDAF12 agonist: 13.3*; hgDAF12 conf: 10.0; LXRb DAF12 ctr: 0.4

How did Cc1[nH]c(=O)[nH]c(=O)c1/C=N/NC(=O)[C@@H](NC(=O)OC(C)(C)C)C(C)C do in these assays?
hcDAF12 agonist: -1.4; DAX1 inh-1: -0.3; Wee1 stabilizer: 0.0; DAX1 inh-2: 1.1; ssDAF-12 act: -1.8; hgDAF12 agonist: 1.8

Results for S=C(NNc1ccnc2cc(Cl)ccc12)Nc1ccc(Cl)cc1Cl ?
hcDAF12 agonist: -0.5; DAX1 inh-1: -0.7; Wee1 stabilizer: -0.8; DAX1 inh-2: -0.1; ssDAF-12 act: -1.6; hgDAF12 agonist: 0.0

Results for COc1ccccc1OCCCC(=O)Nc1nccs1 ?
hcDAF12 agonist: 2.2; DAX1 inh-1: 4.5*; Wee1 stabilizer: 0.5; DAX1 inh-2: 2.8; ssDAF-12 act: 0.4; hgDAF12 agonist: 14.3*; hgDAF12 conf: 10.8*; LXRb DAF12 ctr: 0.4

What do the screens show for `Cc1cc(OCC(=O)N2CCOCC2)ccc1[N+](=O)[O-]`?
hcDAF12 agonist: 3.8; DAX1 inh-1: 1.9; Wee1 stabilizer: 4.3; DAX1 inh-2: 5.2*; ssDAF-12 act: 0.0; hgDAF12 agonist: 15.1*; hgDAF12 conf: 8.3; LXRb DAF12 ctr: 0.2

How did O=C(NCc1ccc(Cl)cc1)c1cnn2ccccc12 do in these assays?
hcDAF12 agonist: 3.0; DAX1 inh-1: 3.8*; Wee1 stabilizer: 5.3; DAX1 inh-2: 1.0; ssDAF-12 act: -0.4; hgDAF12 agonist: 17.6*; hgDAF12 conf: 13.1*; LXRb DAF12 ctr: 0.7

What do the screens show for `O=C(Cc1ccc(Cl)cc1)OCc1nnc(-c2ccccc2)o1`?
hcDAF12 agonist: -1.7; DAX1 inh-1: -0.3; Wee1 stabilizer: -1.8; DAX1 inh-2: -0.2; ssDAF-12 act: -1.6; hgDAF12 agonist: -2.6
